Compounds with a hit are over-represented: about 5.9% of the library has one in this group of screens.
KB-V1 MDR tox – kills drug-selected multidrug resistant KB-V1 cells; 400,000 tested, 3.4% active; Potency, µM (titrated, usually from 46.1 µM), most hits filed as cytotoxic; AID 1347076; KB-V1 MDR cells viability, CellTiter-Glo, 72 h; also: % is scaled to controls: 0 for no effect and ±100 for the full control effect; nearly all actives have a fitted effect of over 60% in size
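qHTS viability screen in drug-selected KB-V1 MDR cells: 72 h compound treatment at 37 degrees C, ATP luminescence end point.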
HepG2 tox – kills HepG2 cells in TGF-b inhibitor counter-screen. HepG2 CAGA-GFP viability, ATP luminescence, 18 h. Potency, µM (highest dose often 46.1 µM), for inactives: at the highest dose activity change, negative = cytotoxicity, usual class: cytotoxic. 410,000 tested, 0.76% active
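CellTiter-Glo luminescence gave cytotoxicity after 18 hours at 37 degrees C. The cells were HepG2 CAGA-GFP in 1% FBS DMEM, stimulated with 500 pg/mL TGF-beta after compound addition. %Activity was normalised to no-cell wells (complete cell-killing) and DMSO (no toxicity), and curves were fitted and classified.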
S2 tox – reduces viability in counter-screen for ATXN expression inhibitors; S2 cells (HEK-293 line with an ATXN2-luciferase reporter) viability, CellTiter-Fluor protease fluorescence, 24 h; Potency, µM (doses to about 56.7 µM), most hits filed as cytotoxic; 400,000 tested, 0.49% active; AID 651635; also: nearly all actives have a fitted effect of over 40% in size
KB-3-1 tox – kills parental KB-3-1 adenocarcinoma cells. Potency, µM (series often up to 46.1 µM), most hits filed as cytotoxic. 400,000 tested, 1.4% active. AID 1347075. KB-3-1 viability, CellTiter-Glo ATP luminescence, 72 h; also: % is scaled to controls: 0 for no effect and ±100 for the full control effect; nearly all actives have a fitted effect of over 60% in size
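72 h, 37 °C compound treatment of KB-3-1 parental cells; CellTiter-Glo added, 10 min, luminescence read. Data corrected against DMSO-only plates and normalized before curve fitting.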
ATXN2 expr inh – inhibitors of ATXN2 expression; HEK-293 ATXN2-luciferase reporter, luminescence, 24 h; Potency, µM (top dose mostly 57 µM), inactives show top-dose activity change, negative = inhibition, most hits filed as inhibitors; 360,000 tested, 0.72% active; also: % is scaled to controls: 0 for no effect and ±100 for the full control effect; nearly all actives have a fitted effect of over 55% in size
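ATXN2-luciferase reporter cells (luciferase flanked by upstream and downstream ATXN2 gene portions) were treated 24 h at 37 °C with compounds at up to 57 uM. SteadyGlo luminescence gave expression; GF-AFC fluorescence gave viability.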
TGFb SMAD3 inh – TGF-b pathway inhibition | Potency, µM (series often up to 46.1 µM), for the others: at the top dose activity, negative = inhibition, usual class: inhibitors | 410,000 tested, 1.2% active | HepG2 CAGA-GFP TGF-b/SMAD3 reporter, GFP fluorescence, 18 h; TGF-beta stimulated, 500 pg/mL final; also: % is scaled to controls: 0 for no effect and ±100 for the full control effect; nearly all actives have a fitted effect of over 65% in size
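Inhibition of TGF-beta-driven CAGA-GFP reporter expression in HEPG2 cells is measured by cellular GFP fluorescence after 18 h stimulation with 500 pg/mL recombinant TGF-beta in 1% FBS medium at 37 degrees C.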
* marks the source's active call; other numbers are inactive results; i = inactive; u = inconclusive; x = no result shown; ! = not active in a repeat. Calls follow the shape of the dose curve; as a rule, active = well fitted curve in the direction sought with a large enough effect; inconclusive = small, poorly fitted or top-dose-only effect, or another doubt; inactive = no such curve, though single readings can be large; an effect the other way counts as inactive or inconclusive. Potency is read from the fitted curve at half-maximal effect.

SMILES	KB-V1 MDR tox	HepG2 tox	S2 tox	KB-3-1 tox	ATXN2 expr inh	TGFb SMAD3 inh
CN(C)c1nc2cc3c(cc2cc1CN(CC1CCCO1)C(=O)c1cccc(F)c1)OCO3 (centres undefined)	x	x	i	x	x	x
CCOC(=O)N1CCc2c(sc(NCc3sccc3C)c2C(=O)Nc2ccc(OC)cc2OC)C1	i	-2.0%	i	i	14.1µM*	-29.6%
COc1ccc(CNC(=O)c2cnc3sc4cc(OC)ccc4n3c2=O)cc1	i	13.0%	x	i	x	u
COc1ccc(Cl)cc1NC(=O)CSC1=Nc2ccccc2C2=NC(CC(=O)NC3CCCCC3)C(=O)N12 (centres undefined)	i	-37.4%	i	i	-5.3%	u
CCCCCCn1c(CN2CCN(Cc3ccccc3)CC2)nc2c1c(=O)n(C)c(=O)n2C	18.4µM*	-0.7%	u	u	-26.1%	-1.4%
COc1ccc(S(=O)(=O)N2CCC(c3nnc(-c4ccccc4C)o3)CC2)c(OC)c1	i	-18.6%	7.94µM*	i	3.55µM*	u
CC(=O)SCC(CC(=O)c1ccc(C)cc1)C(=O)O (centres undefined)	x	x	i	x	-1.2%	x
COc1ccc(Cc2c(-c3ccc(OC)c(OC)c3)nc3cc(C)c(Br)c(C)n23)c(C)c1	i	x	i	u	0.3%	x
CCOc1ccccc1C1CC(=O)Nc2cc3c(cc21)OCO3 (centres undefined)	i	-5.7%	x	i	x	-9.2%
O=C(/C=C/c1c(F)cccc1Cl)c1ccc(F)cc1	i	15.8µM*	i	i	-13.0%	u
O=C(Nc1ccc(Cl)c(S(=O)(=O)N2CCOCC2)c1)c1ccc(OCC2CCCO2)cc1 (centres undefined)	i	-62.2%	x	u	u	u
N=C(N)SCc1ccc(Cl)c2ccccc12	23.1µM*	-38.5%	u	i	-10.8%	u
O=C(NCCc1ccccc1)c1cc(-c2ccccc2)c(N2CCOCC2)s1	i	-2.3%	i	i	2.9%	u
CCN(CC)S(=O)(=O)c1cc(C(=O)Nc2cccnc2)ccc1Cl	i	2.9%	i	i	-6.9%	-3.6%
COc1cc(NC(=O)CSc2nc3ccccc3n2-c2ccccc2)c(C)cc1[N+](=O)[O-]	8.2µM*	-14.2%	i	i	-8.6%	-29.6%
CC(C)[C@H](NC(=O)Cc1ccccc1)C(=O)OCc1cc(=O)n2c(n1)sc1ccccc12	i	-24.5%	i	i	6.3%	15.8µM*
CN(C)c1ccc(/C=C/c2ccc3ccccc3n2)cc1	7.31µM*!	5.62µM*!	x	8.2µM*!	x	28.8%
C(=C\c1ccc2ccccc2n1)/c1ccc2ccccc2n1	u	8.1%	x	u	x	13.3%
Cc1ccc(/C=N/NC(=O)CSc2nc3ccccc3n2C)s1	14.6µM*	-22.2%	i	i	6.2%	-12.5%
CCCCCCC[n+]1ccc(/C=C/c2c(C)[nH]c3ccccc23)c2ccccc21	u	-113.7%	x	8.2µM*	x	12.6µM*
Cc1ccc(C(=O)Nc2ccc3c(c2)N(C)C(=O)c2ccccc2S3)cc1F	6.51µM*	-23.5%	u	8.2µM*	u	u
Cc1ccc(CNC(=O)C2CCCN(Cc3nc(-c4cccc(C)c4)oc3C)C2)cc1 (centres undefined)	i	15.8µM*	x	i	x	u
CCCCCCNC(=O)c1cn(CC)c2cc(N3CCN(C)CC3)c(F)cc2c1=O	i	12.6µM*	u	i	u	u
CCCCCC(=O)N/N=C(\C)c1ccccn1	5.17µM*	-5.9%	i	u	u	-29.4%
CCOc1ccccc1C(=O)Nc1ccccc1C(N)=O	13µM*	2.3%	i	i	1.1%	-3.0%
SMILES	KB-V1 MDR tox	HepG2 tox	S2 tox	KB-3-1 tox	ATXN2 expr inh	TGFb SMAD3 inh
COc1ccc(Cl)cc1NC(=O)CN(C)C(=O)c1cc2c(s1)CCCC2	13µM*	-12.5%	i	u	-22.1%	-3.6%
Cc1ccc(NC(=O)c2c(C)oc3ccc(O)c(CN(C)Cc4ccccc4)c23)c(C)c1	x	-21.9%	x	x	x	x
Cc1ccc2ncc(C)c(/C=C/c3ccc(N(C)C)cc3)c2c1	u	-92.2%	x	u	x	u
CC(=O)Nc1ccc(NC(=O)C2(C)Cc3c(-c4cccc(C(N)=O)c4)ccnc3O2)cc1 (centres undefined)	i	-1.0%	i	i	12.9%	18.3%
CC(C)c1nc(SCC(=O)N2CCCC2)c2ccccc2n1	20.6µM*	-4.0%	i	i	7.7%	-7.8%
CCN(CC)CCCNC(=O)c1cc(-c2ccccc2)c(N2CCCCC2)s1	u	10.4%	i	18.4µM*	9.7%	3.8%
Cc1ccn2c(=O)cc(COc3ccc(NC(=O)c4ccccc4F)cc3)nc2c1	i	0.5%	x	i	x	-1.0%
CCC(C)(C)c1nnc(NC(=O)c2cccc([N+](=O)[O-])c2)s1	20.6µM*	29.2%	i	i	53.4%	11.9%
C#CCOc1c(Cl)cc(/C=N/NC(N)=S)cc1OCC	u	15.8%	i	i	-18.7%	0.0%
Cc1ccc2nc(SCc3ccc([N+](=O)[O-])cc3)[nH]c2c1	16.4µM*	-7.1%	i	u	u	-29.0%
Cc1oc(-c2ccccc2NC(=O)c2ccccc2)nc1CNC(=O)C1CC(=O)OC12CCCCC2 (centres undefined)	x	x	i	x	x	x
CN(C)C(=O)CSc1nc2ccccc2n1CC(=O)N1CCN(c2ccccc2)CC1	i	3.9%	i	i	0.4%	-0.9%
COc1ccc(-c2nc3n(n2)C(c2ccc(O)cc2)C(C(=O)Nc2cccnc2)=C(C)N3)cc1OC (centres undefined)	i	1.5%	i	i	4.3%	-2.2%
Cc1sc2ncnc(N3CCC(C(=O)Nc4ccc(Br)cc4Br)CC3)c2c1C	5.8µM*	-3.4%	i	u	-31.0%	-21.4%
O=C1Nc2cccnc2N(C(=O)CCl)c2ccccc21	16.4µM*	-74.1%	20µM*	20.6µM*	u	u
C/C(=N\NC(=O)C1(C)CC1(Br)Br)c1ccc(NC(=O)C2CCC2)cc1 (centres undefined)	u	-48.1%	u	20.6µM*	-27.6%	u
COc1ccc(Cl)cc1C1CC(=O)Nc2cc3c(cc21)OCCO3 (centres undefined)	x	6.8%	x	x	x	u
O=C(NN1CCCCC1)c1cccc(COc2ccc(Cl)cc2)c1	14.6µM*	-0.3%	u	i	22.8%	-22.7%
Cn1cc(/C=C/C(=O)c2ccccc2)c2ccccc21	u	-60.7%	i	i	-17.7%	0.0%
COc1ccc(NC(=O)C2(C)Cc3c(-c4ccc5c(c4)OCO5)ccnc3O2)cc1 (centres undefined)	u	-17.1%	u	16.4µM*	-7.5%	u

Bioassay records as filed in PubChem.
